CHX counter – Cycloheximide Counterscreen for Small Molecule Inhibitors of Shiga Toxin; cell reporter, cycloheximide protein synthesis inhibition counterscreen; max response, %; hit rate 12% among 300,000; AID 2314, 2010; in the data active = max response mostly above about 13%, no sharp cut-off; inactive = mostly below about 14%; note: read at 38.3 µM for the half of the compounds with a filed dose; 0% is about no effect
Pf growth 96h – Primary qHTS for delayed death inhibitors of the malarial parasite plastid, 96 hour incubation; P. falciparum luciferase reporter growth, 96 h; Potency, µM (series often up to 28.7 µM), inactives show at the top dose activity change, negative = inhibition, actives largely listed as inhibitors; hit rate 6.9% among 320,000; AID 504834, 2011; note: potency is the fitted concentration of half-maximal effect; % is set by controls: 0 for no effect and ±100 for the full control effect
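Readout is luminescence from an integrated firefly luciferase in P. falciparum. Red cells, 2% hematocrit and 0.05% parasitemia final, were cultured with compound through two parasite generations (96 hours) at 37 C, 5% CO2.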
Shiga toxin inh – A qHTS for Small Molecule Inhibitors of Shiga Toxin. Vero cells, Shiga toxin protein synthesis inhibition reporter. inhibition, % at 38.7 µM. hit rate 9.2% among 290,000. AID 2315, 2010; in the data active = inhibition mostly above about 28%, no sharp cut-off; inactive = mostly below about 43%; note: 0% is about no effect
HCMV antiviral – qHTS Assay for inhibitors of the human cytomegalovirus (HCMV); HFF cells, HCMV-luciferase reporter, 72 h; hits give low values; activity change, negative = inhibition, % at 57.5 µM; hit rate 4.5% among 410,000; AID 1259415, 2018; in the data active = activity change below about -60%; inconclusive = no clear call, values can overlap the other calls; inactive = above about -39%; note: % is set by controls: 0 for no effect and ±100 for the full control effect
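Luciferase read-out from HCMV-luciferase-infected HFFs (MOI 1 PFU/cell) 72 h post infection at 37C; compounds added after 16 h cell attachment; activity normalized between buffer-only basal and Salinomycin (10uM) inhibitor controls.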
Pf growth 48h – Primary qHTS for delayed death inhibitors of the malarial parasite plastid, 48 hour incubation; AID 504832, 2011; hit rate 5.9% among 310,000; Potency, µM (doses to about 28.7 µM), for the others: top-dose activity change, negative = inhibition, usual class: inhibitors; P. falciparum luciferase growth in erythrocytes, 48 h; note: potency is the fitted concentration of half-maximal effect; % is set by controls: 0 for no effect and ±100 for the full control effect
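First compound was added to culture medium, then infected red cells at 0.1% parasitemia and 2% hematocrit (final). After incubation at 37 C under 5% CO2, luciferase detection reagent was dispensed and light output recorded.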
HCV inhibitor – qHTS Assay for Inhibitors of Hepatitis C Virus (HCV). Huh7.5.1 HCVcc-Cre infection, luciferase reporter, 44 h. Potency, µM (highest dose often 41.8 µM), for inactives: at the highest dose activity change, negative = inhibition, actives largely listed as inhibitors. hit rate 3.4% among 340,000; note: potency is the fitted concentration of half-maximal effect; % is set by controls: 0 for no effect and ±100 for the full control effect
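HCVcc-Cre virus at an moi near 0.5 was added right after compound to cells cultured 4 h from seeding (1,000 cells/well). Luciferase activity was determined 44 h later, 15 min after substrate addition at RT.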
An asterisk follows results filed as active; i = inactive; ? = inconclusive; nt = no result shown; ! = repeats disagree; [ ] = dose if it differs, or a comment. Compounds with a hit are over-represented: about 21% of the library has one in this group of screens. Unless noted, calls come from the whole dose curve; as a rule, active = well fitted inhibition curve with a large enough effect; inconclusive = small, poorly fitted or top-dose-only effect, or another doubt; inactive = no such curve, though single readings can be large or run the other way.

SMILES | CHX counter | Pf growth 96h | Shiga toxin inh | HCMV antiviral | Pf growth 48h | HCV inhibitor
O=C(Nc1cccc(-c2nc3cc(Cl)ccc3o2)c1)c1cc([N+](=O)[O-])ccc1N1CCOCC1 | nt | nt | nt | -63.1* | nt | nt
O=C(NC(=S)Nc1ccccc1N1CCCCC1)c1cccs1 | 1.5 | -1.3% | -13.6 | 8.0 | ? | ?
COc1ccc(-c2ccc(SCc3ccccn3)nn2)cc1OC | 28.8* | 2.62µM* | 35.1 | 72.7 | 3.0% | -20.9%
CS(=O)(=O)c1cccc(C(=O)Nc2ccc3c(c2)OCCCO3)c1 | 34.8* | 93.6% | 58.6* | 33.2 | 118.5% | 11.0%
Cc1cc(-n2nnc3ccccc32)nc2ccccc12 | 14.9* | nt | 11.4 | 53.2 | 69.5% | ?
CC(N)c1csc(Nc2nccc(C(F)(F)F)n2)n1 (stereo not given) | nt | nt | nt | -4.2 | nt | nt
O=C(O)CC/C(=N\Nc1ccc(Cl)cc1)c1cccs1 | 11.4 | -14.0% | 3.7 | 42.0 | -9.1% | 16.5%
CC(C)(C)NC(=O)CSc1nc2ccc(NC(=O)CSc3nnc(N)s3)cc2s1 | -7.4 | ? | -17.0 | 6.3 | -13.2% | 12.6µM*
Cc1ccsc1C1C(C(=O)O)c2ccccc2C(=O)N1C (stereo not given) | -5.9 | nt | -4.2 | -19.0 | ? | 18.4%
O=C(Nc1ccc(F)cc1)N(CCCN1CCOCC1)Cc1cc2cc3c(cc2[nH]c1=O)OCCO3 | 37.2* | -12.1% | 2.0 | 19.3 | 10.4µM* | -16.8%
CN(C)S(=O)(=O)c1ccc(C(=O)Oc2ccccc2)cc1 | -2.1 | nt | 4.7 | -11.2 | 1.3% | -4.8%
N#CCSc1ccccc1NC(=O)COC(=O)Cc1c[nH]c2ccccc12 | nt | 6.57µM* | nt | 12.0 | 10.4µM* | -1.3%
CC1(C(=O)Nc2ccc3c(c2)OCO3)CCN1C(=O)CCc1cccs1 (stereo not given) | nt | nt | nt | -19.9 | nt | nt
C[C@@H](CO)NC(=O)c1ccc2c3n(nc2c1)-c1ccc(Cl)cc1CO3 | 32.9* | 143.1% | 54.8* | 93.8 | 118.4% | -24.0%
FC(F)(F)c1ccc2c(c1)n(Cc1ccccc1)c1[n+]2CCCCC1 | 4.2 | ? | 3.7 | -65.8* | 6.57µM* | 9.4%
O=C(CN1CCN(C(=O)CNC(=O)c2ccc3c(c2)OCO3)CC1)Nc1ccc(F)cc1 | nt | ? | nt | 55.3 | -17.8% | 22.2%
O=c1cc(CNCCCO)c2ccccc2[nH]1 | -2.0 | 3.7µM* | -18.7 | 5.8 | -0.3% | 11.4%
Cc1cc(NC2CCCCC2)nc(NCc2ccccc2)n1 | -4.8 | 1.47µM* | -18.4 | -93.0* | 1.85µM* | ?
O=C1CC[C@H](OCc2ccccc2)CCN1[C@H](CSc1ccccc1)Cc1ccccc1 | 26.8* | ? | 33.6* | 58.0 | ? | ?
CC1CN(c2c3c(nc4ncnn24)CCCC3)CC(C)O1 (stereo not given) | -1.7 | 17.2%[5.75 µM] | 6.8 | 15.8 | 1.2% | 24.7%
COc1ccc(NC(=O)COc2cc(O)c3c(c2)OC(C)(C)CC3=O)cc1 | -1.4 | 0.1% | -0.7 | -15.8 | 18.5% | 2.82µM*
Cc1ccnc(NS(=O)(=O)c2cc(-c3cc(C)no3)ccc2C(C)C)c1 | 17.3* | 10.4µM* | 28.2* | -6.1 | 22.6% | -2.2%
CCOC(=O)CN1CCS(=O)(=O)CC1 | -3.5 | 27.7% | 15.0 | -8.6 | 7.0% | 3.0%
COc1ccc(NC(=O)c2cccs2)cc1C(=O)N1CCN(c2ccccc2)CC1 | -1.4 | 80.5% | -3.9 | -10.3 | -12.4% | -24.2%
c1ccc(CSC2=NNC(c3ccccn3)S2)cc1 (stereo not given) | 33.2* | ? | 31.8 | 82.9 | 2.08µM* | ?
SMILES | CHX counter | Pf growth 96h | Shiga toxin inh | HCMV antiviral | Pf growth 48h | HCV inhibitor
COc1ccccc1-c1ncn(Cc2cccc(-c3ccccc3)c2)c1-c1ccco1 | nt | nt | nt | -26.5 | nt | nt
CC1=C(c2ccc(C(C)C)cc2)S(=O)(=O)N=C1N1CCC(C(=O)Nc2ccc(C)cc2)CC1 | nt | nt | nt | -9.8 | nt | nt
Clc1ccc(-c2nc3ccccn3c2CN2CCOCC2)cc1 | 20.5* | 4.0% | 25.0* | 18.9 | ? | -14.3%
C=Cc1ccc(Cn2c(C)c(C(=O)NCc3ccc(C#N)cc3)sc2=O)cc1 | nt | nt | nt | -60.5* | nt | nt
COc1ccc(NC(=O)NCCCN2CCC(Cc3ccccc3)CC2)cc1 | -0.4 | ? | -6.4 | -25.6 | -24.6% | ?
N#Cc1cc2c(nc1SCC(=O)N1CCCCC1)CCCC2 | 16.7* | 144.1% | 27.9 | -1.5 | 11.1% | -10.3%
O=C(Nc1cccnc1)c1cc(-c2cccnc2)nc2ccc(Br)cc12 | -2.9 | 1.17µM* | 30.8 | 82.9 | 1.17µM* | -29.2%
O=C(COC(=O)c1cc([N+](=O)[O-])ccc1NCCO)Nc1cccc(S(=O)(=O)N2CCCC2)c1 | nt | ? | nt | -1.5 | ? | ?
O=Nc1c(-c2cccc([N+](=O)[O-])c2)nc2ncccn12 | -1.0 | -15.0% | -8.5 | -15.4 | ? | nt
O/N=C/c1cc(Br)ccc1OCc1ccccc1F | nt | nt | nt | 42.0 | nt | ?
CCOC(=O)CSc1nc2ccc(NC(=O)c3ccccc3F)cc2s1 | nt | nt | nt | 9.5 | nt | nt
CSc1ccccc1C(=O)N1CCc2ccccc2C1 | 16.3* | 32.4% | 45.6 | -37.5 | 8.2%[5.75 µM] | 19.4%
Cc1ccc(C(=O)Nc2ccc(S(=O)(=O)N3CCCC3)cc2)s1 | 14.4* | 13.1µM* | 49.5 | -24.6 | ? | -6.3%
O=C(Sc1cccc2cccnc12)c1ccc(F)cc1 | 10.1 | ? | 28.2 | -100.1* | 6.57µM* | nt
CCOC(=O)C1=C(CC)OC(N)=C(C#N)C1c1ccsc1 (stereo not given) | 3.4 | 13.1µM* | -8.0 | 0.5 | -6.7% | 10.6%
CC(C)(C)c1cc(NCCCn2ccnc2)n2ncc(-c3ccc(Cl)cc3)c2n1 | 58.2* | ? | 86.6* | -21.0 | ? | 25.1µM*
CCCCCCCCOC(=O)CCc1c(C)[nH]c(=S)[nH]c1=O | -1.0 | 38.0% | 26.4 | -19.0 | ? | -2.8%
Cc1ccc(-c2nc3cccc(C)n3c2Nc2ccc3c(c2)OCO3)o1 | nt | nt | nt | 3.8 | nt | nt
Cc1ccc2c(c1)cc1c(=O)n(CC(=O)NCCCc3ccccc3)nc(C)n12 | -1.3 | 31.8% | 3.7 | -17.4 | 13.1% | -9.1%

High-throughput results as filed in PubChem BioAssay.
